Shown are actives, neighbours in structure and some others; about 8.7% of the full set was active somewhere.
JMJD2A Tudor inh = blocks the human JMJD2A Tudor domain | O75164 | AlphaScreen JMJD2A-Tudor / H3K4me3 peptide binding | Potency, µM (titrated, usually from 114 µM), inactives show top-dose activity change, negative = inhibition, usual class: inhibitors | 390,000 compounds, 4.4% hits; note: % is set by controls: 0 for no effect and ±100 for the full control effect; nearly all actives have a fitted effect of over 50% in size
Sfp PPTase inh = Sfp phosphopantetheinyl transferase inhibition. Q9F4F7. Biochemical Sfp PPTase activity, qHTS. Potency, µM, without a hit: largest response in the series, negative = inhibition, usual class: inhibitors. 310,000 compounds, 3.5% hits;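 note: the enzyme is Sfp with the accession as filed and its product quenches rhodamine fluorescence; 0% = enzyme reaction without inhibitor and -100% = no enzyme wells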
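Buffer: 50 mM Hepes-Na pH 7.6, 10 mM MgCl2, 0.01% Nonidet P-40, 0.01% BSA. Enzyme 15 nM, pre-exposed to compound 15 min; substrates then added and fluorescence change tracked over 30 min.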
BAZ2B block = BAZ2B (human) inhibition | AlphaScreen BAZ2B-H3K14Ac peptide displacement | Potency, µM (top dose mostly 114 µM), for inactives: at the highest dose activity change, negative = inhibition, hits mostly inhibitors | 360,000 compounds, 4.4% hits; note: % is set by controls: 0 for no effect and ±100 for the full control effect; nearly all actives have a fitted effect of over 60% in size
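AlphaScreen displacement of biotin-H3(5-23)K14Ac peptide (50 nM final) from BAZ2B (50 nM final) in PBS pH 7.4, 0.01% Tween-20; complex preformed 30 min RT, then compounds (top 110 uM) 30 min RT, beads 20 min dark.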
G9a block = blocks human histone lysine methyltransferase G9a; Potency, µM (top dose mostly 102 µM), for inactives: at the highest dose activity, negative = inhibition, most hits filed as inhibitors; 350,000 compounds, 8.8% hits; Q96KQ7; G9a H3K9 monomethylation, AlphaScreen, 2 h; note: % is set by controls: 0 for no effect and ±100 for the full control effect; nearly all actives have a fitted effect of over 75% in size
Target sequence (Q96KQ7 913-1193 limits assumed): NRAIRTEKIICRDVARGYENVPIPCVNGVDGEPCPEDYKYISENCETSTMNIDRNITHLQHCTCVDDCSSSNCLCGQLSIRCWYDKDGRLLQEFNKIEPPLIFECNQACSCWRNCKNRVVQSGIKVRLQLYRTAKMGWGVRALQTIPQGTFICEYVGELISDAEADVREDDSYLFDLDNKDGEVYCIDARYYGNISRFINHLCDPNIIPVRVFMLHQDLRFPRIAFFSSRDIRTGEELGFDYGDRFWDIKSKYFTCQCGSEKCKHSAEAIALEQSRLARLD
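Methyltransferase reactions run at room temperature for 2 h (20 nM enzyme, 500 nM biotin-H3K9 peptide, 20 uM SAM) after a 15 min compound preincubation; product detected by AlphaScreen beads and anti-H3K9me1 antibody.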
12-LOX inh = inhibitors of human 12S-lipoxygenase ALOX12; Potency, µM (titrated, usually from 108 µM), without a hit: top-dose activity change, negative = inhibition, actives largely listed as inhibitors; AID 1671190; 580,000 compounds, 1.1% hits; purified 12hLO, xylenol orange hydroperoxide absorbance; P18054; note: % is set by controls: 0 for no effect and ±100 for the full control effect
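Purified human 12hLO (150 nM final) in 25 mM Hepes, 0.01% Triton X-100, pH 7.0 was preincubated 15 min at room temperature with compound. Then 40 uM arachidonic acid was added, 30 min. Hydroperoxide was read by Fe-XO absorbance ratio 573/405 nm.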
HP1b binding inh = blocks HP1-beta chromodomain binding to methylated histone tails. P83916. AlphaScreen HP1-beta / biotin-H3K9me3 peptide binding. Potency, µM (titrated, usually from 114 µM), for the others: top-dose activity change, negative = inhibition, most hits filed as inhibitors. 390,000 compounds, 0.56% hits; note: nearly all actives have a fitted effect of over 70% in size
Target sequence (P83916 whole entry, looked up): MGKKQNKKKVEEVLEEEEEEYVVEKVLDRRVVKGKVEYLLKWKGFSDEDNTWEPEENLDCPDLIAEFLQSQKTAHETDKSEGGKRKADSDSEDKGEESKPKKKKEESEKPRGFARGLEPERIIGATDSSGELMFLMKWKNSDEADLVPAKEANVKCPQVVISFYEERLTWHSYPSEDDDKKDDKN
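Compound inhibition of the preformed complex between 50 nM HP1-beta and 50 nM biotinylated H3K9me3 peptide was read by AlphaScreen. Buffer was PBS pH 7.4 with 0.01% Tween-20. Incubations ran 30 min at room temperature, with 10 ug/mL donor/acceptor beads.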
Starred values were filed as active, the others as inactive; ? = inconclusive; / = not tested or not shown; ! = repeats disagree; [ ] = dose if it differs, or a comment. Calls come from the whole dose curve; as a rule, active = well fitted curve in the direction sought with a large enough effect; inconclusive = small, poorly fitted or top-dose-only effect, or another doubt; inactive = no such curve, though single readings can be large; an effect the other way counts as inactive or inconclusive. Potency is the fitted concentration of half-maximal effect.

SMILES	JMJD2A Tudor inh	Sfp PPTase inh	BAZ2B block	G9a block	12-LOX inh	HP1b binding inh
O=c1[nH]c(=S)n(-c2cccc(Cl)c2)c(O)c1/C=N/N1CCOCC1	-20%	-13%	-24%	?	?	46%
Cc1ccccc1C(=O)NNC(=S)NC(=O)COc1ccccc1	4.5µM*	?	?	0.56µM*	3.5µM*	?
COC(=O)C1=COC(C)C2CN3CCc4c([nH]c5cc(OC)ccc45)C3CC12 (stereo not given)	/	/	/	/	-12%	/
Nc1ccc(Br)cc1	-9%	/	/	/	8%	4%
O=C(NCC1CC1)c1cn(C2CNC2)nn1	/	/	/	/	23%	/
COc1ccc(CO)cc1	/	/	/	/	18%[176 µM]	/
COc1cc(CNc2ccc3[nH]c(=O)[nH]c3c2)ccc1OCc1ccccc1C	-35%	8%	-29%	?	?	-25%
Cc1ccccc1C1=NCC(=O)N(CC(=O)NCc2ccco2)c2sc3c(c21)CCCC3	89µM*	50µM*	-34%	-16%[12.7 µM]	-26%	-16%
O=C(NCc1ccco1)[C@H]1CN2CCC1C[C@@H]2Cn1cc(CO)nn1 (stereo not given in full)	/	/	/	/	0%[176 µM]	/
Nc1ncnc2c1ncn2[C@@H]1O[C@H](COP(=O)(O)OP(=O)(O)OP(=O)(O)O)[C@H]2OC3(O[C@H]21)C([N+](=O)[O-])=CC(=[N+]([O-])[O-])C=C3[N+](=O)[O-] (stereo not given in full)	/	8.9µM*	/	26%[59 µM]	/	/
CN1CCN(C)c2cc(Nc3ccncc3)ncc2C1	/	/	/	/	33%[176 µM]	/
Cc1cc(C)cc(N2C(=O)NC(=O)/C(=C\c3cccn3-c3ccccc3)C2=O)c1	-15%	-4%	-19%	?	-22%	18%
CCC1(C)OC(c2ccccc2)=C/C(=C/C=C2C(=O)NC(=O)NC2=O)O1 (stereo not given)	?	-15%	40µM*	50µM*	2%	-5%
O=CC1=C(N2CCOCC2)/C(=C\c2ccccc2)CC1	-11%	-2%	-10%	40µM*	-7%	35%
CNC(=O)Oc1ccc2c(c1)[C@]1(C)CCN(C)[C@@H]1N2C	-13%	14%	6%	45µM*!	0%	8%
CCOc1ccc(N2C(=O)NC(=O)/C(=C\c3cc(OC)c(OC)cc3[N+](=O)[O-])C2=O)cc1	?	45µM*	?	18µM*	/	-17%
CCC(CN)c1ccccc1 (stereo not given)	/	/	/	/	4%	/
CC(=O)NC1N=C(C)N(c2ccccc2)C1=O (stereo not given)	45µM*	40µM*	-15%	3.2µM*	?	?
COc1ccccc1NC(=O)Oc1cccc(OC(=O)c2ccccc2)c1	-13%	7%	-9%	71µM*	-13%	25%
Nc1nc(N2CC3CCC(C2)N3CC(F)(F)F)c2[nH]cnc2n1	/	/	/	/	-4%[6.33 µM]	/
CCC(C)N1C(=O)NC(=O)C2(Cc3c(ccc4ccccc34)N(C)C2)C1=O (stereo not given)	-24%	-5%	?	1.8µM*	?	-37%
CSC(C)C(=O)NC(C)Cc1ccc(Br)cc1 (stereo not given)	/	/	/	/	-28%	/
CCCCn1c(O)c(/C=C2\C=Nc3ccccc32)c(=O)[nH]c1=O	-22%	-8%	-5%	71µM*	11%	13%
CC[C@@]1(O)C(=O)OCc2c1cc1n(c2=O)Cc2cc3c(O)cccc3nc2-1	/	?	/	2.5µM*	/	/
COc1cccc([C@H]2CN(C(=O)c3cnc(C)cn3)[C@@H]3C4CCN(CC4)[C@H]23)c1	/	/	/	/	18%	/
SMILES	JMJD2A Tudor inh	Sfp PPTase inh	BAZ2B block	G9a block	12-LOX inh	HP1b binding inh
O=C1NC(=O)N(c2ccccc2F)C(=O)/C1=C/c1ccc(Sc2nc3ccccc3[nH]2)o1	22µM*	50µM*	32µM*	6.3µM*	32µM*	?
COc1cc2c(cc1OCc1ccccc1)NC(=O)C21CCN(C(=O)c2cccnc2)CC1	/	/	/	/	45%	/
Cc1noc(C)c1C(=O)N1C2CCC1CN(C(C)C)C2	/	/	/	/	14%[12.5 µM]	/
C#C[C@H]1CN2CC[C@H]1C[C@@H]2CNCc1cccc(C#N)c1	/	/	/	/	94%[176 µM]	/
CC(=O)OC1C(=O)OCC23CCC4(C)OC4C2OC2CC(OC(=O)C=CC=CC(=O)OCCC1C)C3(C)C21CO1 (stereo not given)	-5%	/	/	/	-58%	28%
CCn1c(O)c(C(=O)CC2NCCc3ccccc32)c(=O)n(CC)c1=S (stereo not given)	-8%	45µM*	?	?	/	17%
CSc1cccc(NC(=O)NC[C@H]2C[C@@H]3CCN2C[C@@H]3CN2CCSCC2)c1	/	/	/	/	32%[176 µM]	/
N#Cc1cccnc1N1CC2CCC(C1)N2CC(F)(F)F	/	/	/	/	-5%[12.5 µM]	/
COc1ccccc1CCNCc1cc2c(cc1[N+](=O)[O-])OCO2	3.5µM*	-16%	50µM*	25µM*	?	-55%
COc1cccc(CN2CC[C@@H]3CN(S(C)(=O)=O)[C@@H]3C2)n1	/	/	/	/	13%	/
CNCCc1cnc[nH]1	/	-15%	/	21%[59 µM]	?	/
O=C1CO[C@H]2CN(Cc3ncc[nH]3)C[C@H]2N1Cc1cccnc1	/	/	/	/	68%[176 µM]	/
NC(CCP(=O)(O)O)C(=O)O (stereo not given)	/	50µM*	/	-11%[59 µM]	6%	/
CC1=C(C(=O)O)N2C(=O)C(NC(=O)Cc3ccccc3)C2SC1 (stereo not given)	8%	10µM*	-29%	10µM*	-18%	42%

From PubChem
